Assay outcomes from PubChem.
Tg IFNy HTS = T. gondii growth inhibition with IFN-gamma, primary screen, cell-based | Toxoplasma gondii growth in IFN-gamma-treated host cells; hits give low values | activity change, negative = inhibition, % (test concentration not listed) | 69,000 tested, 3.8% active | AID 1259416, 2018; in the data active = activity change below about -70%, passing the limit was not always enough;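 also: host cells are HeLa cells infected with Toxoplasma gondii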
Numbers without * were called inactive; ! = not confirmed by another sample. Shown is part of a subset that was picked to be rich in hits.

SMILES	Tg IFNy HTS
c1cc2c(cc1OCC1CCN(Cc3cc4n(n3)CCNC4)CC1)CCC2	-87*
COc1ccc(-c2nc(C)c(CCNS(C)(=O)=O)s2)cc1	377
COc1ccc(C(=O)N2CCC3(CC2)NC(=O)c2cc(C)ccc2N3C)cc1	-11
C[C@H](CO)N1C[C@H](C)[C@H](CN(C)Cc2ccc(Cl)c(Cl)c2)Oc2ccc(NC(=O)C3CCCCC3)cc2CC1=O	-52
O=C(CCC1CCCC1)N1CCc2c([nH]c3ccccc23)C1c1ccc(F)cc1 (stereo not drawn)	-67
CN1C2CN(Cc3ccco3)CC2C[C@@H]1C(=O)NCC1CC1 (stereo partly drawn)	6
COc1cccc(C(=O)N2CCc3c([nH]c4ccccc34)C2c2ccc(C)cc2)c1 (stereo not drawn)	-126*
CCOC(=O)CC(NC(=O)N1CCC2(CC1)Nc1cc(F)ccc1-n1cccc12)c1ccccc1 (stereo not drawn)	384
O=C(NCC(c1ccccc1)c1c[nH]c2ccccc12)c1ccc(C(F)(F)F)cc1 (stereo not drawn)	-88*
CCNC(=O)Cc1ccc(-c2ccc3c(c2)OCCO3)cc1	-74*
COc1ccc(CCN2C[C@@H]3CCN(C(=O)c4cnc(C)cn4)CC[C@H]3S2(=O)=O)cc1	8
O=C(CCC(=O)N1CCc2ccccc21)N1CCc2ccccc21	0
Nc1nnc(CSCc2ccc(Cl)cc2Cl)s1	-35
Cc1cccc(C(=O)NCCc2sc(-c3ccccc3)nc2C)c1	426
Cc1cc(C)cc(NC(=S)Nc2ccc(Oc3ccc(OC(F)(F)F)cc3)cc2)c1	-106*
Cc1nc2c(c3c1[nH]c1ccccc13)C(=O)CC(C)(C)C2	-15
CC(C)Oc1cccc(-n2c(CCc3c[nH]c4ccc(Br)cc34)nc3ccccc3c2=O)c1	14
COc1ccc(CCNC(=O)N2CCN(CC(C)C)C(=O)C2C)cc1 (stereo not drawn)	-5
CCN1c2ccc(F)cc2C(=O)NC12CCN(C(=O)c1ccc(C(F)(F)F)cc1)CC2	-4
Cn1cc(C[C@H]2[C@@H](O)CCN2C(=O)NCc2ccccc2)cn1	-43
CCS(=O)(=O)N1CC2CN(C(=O)c3cnccn3)CC2C1 (stereo not drawn)	-6
Cc1ccc(S(=O)(=O)Nc2c(Cl)c(Cl)nc(C#N)c2Cl)cc1	-93*
COc1ccc(S(=O)(=O)Nc2ccc3c(c2)C(=O)N([C@H](C)CO)C[C@@H](C)[C@H](CN(C)Cc2ccc(C(F)(F)F)cc2)OCCCC[C@H](C)O3)cc1	-101*
CC(C)c1ccc(CNC(=O)CSc2cccc3cccnc23)cc1	11
CC(C)[C@H]1C/C=C\CCNC(=O)[C@H](C)CC(=O)N1	1
SMILES	Tg IFNy HTS
COC(=O)c1c(NCc2cccnc2)c2cccc(Cl)c2[nH]c1=O	17
CCOC(=O)c1nc(N2CCOCC2)c2ccccc2n1	93
C=CCn1c2c(ccc1=O)CCN(Cc1ccc3c(c1)OCO3)CC2	1
CC(C)c1noc(C(C)NC(=O)c2cccc3c2NCCC3)n1 (stereo not drawn)	10
CC(C)(C)NC(=S)N/N=C1/CCCc2occc21	-95*
CCC(C(=O)NCC1(CO)CCC1)n1cc(C(C)=O)c2ccccc21 (stereo not drawn)	-22
Cc1nc(-c2cccc(F)c2)sc1CCNC(=O)CC(C)(C)C	146
NCC[C@H]1CC[C@H](NC(=O)Cc2ccncc2)[C@H](CO)O1	-49
Cc1cc(C)c2c(n1)sc1c(=O)oc(C)nc12	14
CCCCCCNC(=O)NC(CC(=O)O)c1ccccc1 (stereo not drawn)	43
Cc1cc(C(=O)c2ccc(C(C)(C)C)cc2)c(N)s1	19
O=C1CCCN1CC1CN(Cc2ccsc2)Cc2nccn2C1 (stereo not drawn)	-1
COc1ccc(OC)c(S(=O)(=O)Oc2ccccn2)c1	30
COc1ccc(S(=O)(=O)N2CCC3(CC2)Nc2ccccc2-n2cccc23)cc1Cl	22
COCC1c2nnn(C)c2CCN1C(=O)Cc1cccc(F)c1 (stereo not drawn)	4
CCCN1C(=O)CCc2cc(NS(=O)(=O)c3cccs3)ccc21	5
CCOC(=O)CSC1=Nc2ccccc2C2=NC(CC(=O)NCc3ccc(OC)cc3)C(=O)N12 (stereo not drawn)	-49
CCOc1ncccc1CNC(=O)C1Cc2ccccc2CN1CC (stereo not drawn)	0
CC(C)c1noc(C2CCN(C(=O)C3CC4(CCNCC4)CN3)CC2)n1 (stereo not drawn)	39
O=C(Nc1ccc(Br)cc1)C1CC(c2c(F)cccc2Cl)=NO1 (stereo not drawn)	0
Cn1nc(C(F)(F)F)c(-c2ccc(Br)cc2)c1NC(=O)C1CCC1C(=O)O (stereo not drawn)	-10
N#CCCN1CCCN(CCC#N)CCN(CCC#N)CCCN(CCC#N)CC1	-45
O=C(c1ccc(Oc2ccccc2)o1)N1CCCn2cncc2C1	7
O=C(NC1CCCC1)N[C@H]1C=C[C@H](CC(=O)N2CCOCC2)O[C@@H]1CO	16
CC1OC(OCC2OC(Oc3c(-c4ccc(O)c(O)c4)oc4cc(O)cc(O)c4c3=O)C(O)C(O)C2O)C(O)C(O)C1O (stereo not drawn)	-6
